Screens (PubChem)
Shown are actives, neighbours in structure and some others; about 2.1% of the full set was active somewhere.
PLCg1 inh – inhibitors of human phospholipase C gamma1. P19174. purified PLC-gamma1, fluorogenic substrate, fluorescence. inhibition, % at 12.2 µM. hit rate 0.84% among 370,000; in the data active = inhibition above about 9.5%
ADAM17 inh – inhibitors of human ADAM17. P78536. recombinant ADAM17, EDANS/DABCYL FRET peptide cleavage. inhibition, % at 6.95 µM. hit rate 0.83% among 370,000;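 active = inhibition above the mean of compounds lying between control limits plus 3 SD, set per campaign, cut at about 8.5% in these data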
Target sequence (P78536 215-824 limits assumed): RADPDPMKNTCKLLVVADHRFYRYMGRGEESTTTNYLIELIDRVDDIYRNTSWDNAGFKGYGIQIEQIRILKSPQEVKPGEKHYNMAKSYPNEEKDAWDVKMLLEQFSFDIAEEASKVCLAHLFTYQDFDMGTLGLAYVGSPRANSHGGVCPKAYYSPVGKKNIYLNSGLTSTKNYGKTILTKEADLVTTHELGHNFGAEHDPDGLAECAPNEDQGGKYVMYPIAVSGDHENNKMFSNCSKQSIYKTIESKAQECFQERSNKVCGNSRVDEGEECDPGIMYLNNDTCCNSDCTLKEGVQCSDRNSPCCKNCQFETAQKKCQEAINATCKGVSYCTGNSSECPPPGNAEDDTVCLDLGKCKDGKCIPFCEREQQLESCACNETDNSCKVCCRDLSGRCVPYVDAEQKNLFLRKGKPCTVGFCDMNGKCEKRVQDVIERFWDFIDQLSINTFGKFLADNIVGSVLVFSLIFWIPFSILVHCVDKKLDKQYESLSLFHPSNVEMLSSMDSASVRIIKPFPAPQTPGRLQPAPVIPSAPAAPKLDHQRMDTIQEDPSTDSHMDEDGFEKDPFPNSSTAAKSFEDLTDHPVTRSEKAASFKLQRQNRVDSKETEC
PLC-beta3 inh – blocks human PLC-beta3 enzyme activity; inhibition, % at 12.2 µM; hit rate 0.18% among 370,000; Purified PLC-beta3, fluorogenic substrate, fluorescence
Rce1 inhib – blocks yeast Ras-converting enzyme; Q03530; yeast membranes, quenched prenylated peptide cleavage fluorescence; calls only; hit rate 0.27% among 290,000; AID 2563;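 active = fall in fluorescence gain of 50% or more versus controls, with final raw signal at or below 3038400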
ADAM10 inh – ADAM10 inhibition, QFRET primary screen; inhibition, % at 7 µM; hit rate 0.62% among 370,000; recombinant ADAM10, EDANS/DABCYL FRET peptide cleavage, 3 h;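 active = inhibition above a per-campaign cutoff equal to the mean of compounds falling between control-based bounds plus 3 SD, cut at about 20% in these data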
ADAM10 ctr – counter-screen for ADAM17 exosite inhibitors: inhibitors of human ADAM10; shares compounds with ADAM17 inh; recombinant ADAM10, EDANS/DABCYL FRET peptide cleavage, 3 h; inhibition, % at 6.95 µM; hit rate 47% among 2,900; AID 743256;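 active = mean inhibition over the triplicate runs exceeds the activity threshold set in the earlier primary screen, cut at about 20% in these data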
ADAM17 confirm – human ADAM17 inhibition, confirmation | AID 743257 | shares compounds with ADAM17 inh | inhibition, % at 6.95 µM | recombinant ADAM17, EDANS/DABCYL QFRET peptide cleavage | hit rate 65% among 2,900;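 active = mean inhibition across replicates above the hit cutoff set in the primary screen, cut at about 8.5% in these data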
PLCg1 ctr – counter-screen for PLC-beta3 inhibitors: inhibitors of human PLC-gamma1 | shares compounds with PLCg1 inh | hit rate 3.1% among 3,300 | purified PLC-gamma1, fluorogenic substrate, fluorescence | AID 743258 | inhibition, % at 12.3 µM; in the data active = inhibition above about 9.5%
PLCb3 confirm – human PLC-beta3 inhibition, confirmation. hit rate 1% among 3,300. purified PLC-beta3, fluorogenic substrate fluorescence. shares compounds with PLCg1 inh. inhibition, % at 12.3 µM
Numbers stand for hits; n = inactive; x = no result given. Rule as the data show it, unless noted: active = inhibition above about 11%; inactive = the rest.

SMILES | PLCg1 inh | ADAM17 inh | PLC-beta3 inh | Rce1 inhib | ADAM10 inh | ADAM10 ctr | ADAM17 confirm | PLCg1 ctr | PLCb3 confirm
CCCN1C(=O)c2n[nH]c(C)c2C1c1ccc(Br)cc1 (stereo unspecified) | n | n | n | x | n | x | x | x | x
Cc1[nH]c2ccccc2c1C(=O)CSC(=S)N1CCCCC1 | 15 | 11 | n | n | n | n | n | n | n
C=C(C)C(=O)Nc1cccc(C2=NOC3(C2)C[C@H](C(N)=O)N(C(=O)/C=C/C)C3)c1 (stereo partly specified) | 12 | 9.9 | n | n | n | n | n | n | n
CCOc1cc(CNCCO)cc(Br)c1OCc1ccccc1Cl | n | n | n | n | n | x | x | x | x
C=CCc1cccc(CNc2nc3ccccc3n2CCN2CCOCC2)c1O | 10 | 12 | 14 | n | n | n | 9.3 | n | n
O=C(NC(=S)Nc1ccc(Cc2ccncc2)cc1)c1ccccc1F | 15 | 12 | n | x | n | n | n | n | n
CCOC(=O)c1oc2cc(O)cc(C)c2c(=O)c1-c1cscn1 | n | 10 | 12 | n | n | n | n | n | n
CC(C)C[C@H]1COc2cc(N3CCSCC3)ccc2S(=O)(=O)N1C | n | n | n | x | n | x | x | x | x
COC(=O)[C@]12C[C@H](CC(=O)NCc3cccc4ccccc34)C(=O)N(Cc3ccc4c(c3)OCO4)C1=C[C@H](C(C)C)O[C@@H]2C1CC1 | n | n | n | x | n | x | x | x | x
O=C(C[C@H]1C/C=C\CC[C@@H](Cc2ccc(F)cc2)C(=O)O[C@@H](c2ccccc2)CNC1=O)N[C@H](CO)Cc1ccccc1 | 11 | 13 | n | x | n | n | 12 | n | n
O=C(O)c1cc([N+](=O)[O-])ccc1-c1ccc([N+](=O)[O-])cc1C(=O)O | 20 | 9.4 | 12 | x | n | n | n | n | n
CC(C)(C)OC(=O)C[C@H]1C/C=C\C[C@H](CC(=O)N[C@H](CO)Cc2ccccc2)C(=O)N[C@@H](Cc2ccccc2)COC1=O | 14 | 12 | 13 | x | n | n | n | n | n
O=C1NC2=C(C(=O)OC2)C(c2ccc(OC(F)(F)F)cc2)N1 (stereo unspecified) | n | n | n | n | n | x | x | x | x
COc1ccc(-c2cn[nH]c2N)cc1 | 12 | 8.8 | n | n | n | n | n | n | n
Cc1cc(=O)oc2cc(OCC(=O)NC3CCCCC3)ccc12 | n | n | n | n | n | x | x | x | x
Cc1cc(C)n(CC(O)Cn2c3ccccc3c3ccccc32)c(=O)n1 (stereo unspecified) | n | n | n | n | n | x | x | x | x
CN(C(=O)COC(=O)COc1ccc(N(C)S(=O)(=O)c2ccc(Cl)cc2)cc1)c1ccccc1 | 12 | 18 | n | x | n | n | n | n | n
Cc1cc(C)c(C)c(S(=O)(=O)N2CCC(C(=O)NCc3cccs3)CC2)c1C | 12 | 8.8 | n | x | n | n | n | n | n
CCC(CC)C(=O)Nc1c2c(nn1-c1ccc(OC)cc1)CS(=O)C2 (stereo unspecified) | 12 | 8.7 | n | n | n | n | n | n | n
Cc1ccc(S(=O)(=O)NC[C@@H]2C[C@H](c3ccccc3)ON2S(=O)(=O)c2ccc(C)cc2)cc1 | n | n | n | x | n | x | x | x | x
Cc1ccccc1NC(=O)N1CCCC(c2nc(-c3ccc(F)cc3)no2)C1 (stereo unspecified) | n | n | n | n | n | x | x | x | x
COC(=O)CSc1nnc2n(C3CCCCC3)c(=O)c3c4c(sc3n12)CCCC4 | n | n | n | n | n | x | x | x | x
OC1Cc2ccccc2C1Nc1cccc(C(F)(F)F)c1 (stereo unspecified) | n | n | n | x | n | x | x | x | x
Nc1nonc1C(=O)NCCNCc1cc(Br)ccc1OCc1ccccc1F | 9.8 | 14 | 11 | n | 25 | n | n | n | n
Cc1ccccc1-c1nnn(Cc2ccc(F)cc2Cl)n1 | 11 | 10 | n | n | n | n | 11 | n | n
SMILES | PLCg1 inh | ADAM17 inh | PLC-beta3 inh | Rce1 inhib | ADAM10 inh | ADAM10 ctr | ADAM17 confirm | PLCg1 ctr | PLCb3 confirm
Cc1cccc(COC[C@H](Cc2ccccc2)N2CCN(C(=O)c3ccc(Cl)c(Cl)c3)CCC2=O)c1 | n | n | n | x | n | x | x | x | x
O=C1NC[C@H](Cc2ccccc2)N(C[C@H]2CCCN2C[C@H](Cc2ccccc2)N2C[C@H](Cc3ccccc3)N(CC3CCCCC3)C(=O)C2=O)C1=O | 14 | 9.0 | n | x | n | 20 | 9.3 | n | n
CC(C)C(c1nnnn1Cc1ccco1)N1CCN(c2cccc(Cl)c2)CC1 (stereo unspecified) | 12 | 14 | n | n | n | n | n | n | n
CCCCCCSC1=C(C#N)C(=O)NC2(CCCCC2)S1 | 14 | 9.0 | n | n | n | n | 9.0 | n | n
O=C(Nc1cccc(OC(F)(F)F)c1)C1Cc2c(-c3cccc(F)c3)ccnc2O1 (stereo unspecified) | 12 | 12 | n | x | n | 35 | 19 | n | n
COC(=O)[C@]12C[C@H](CC(=O)NCc3cccc4ccccc34)C(=O)N(Cc3ccccc3)C1=C[C@H](C(C)C)O[C@@H]2C1CC1 | n | n | n | x | n | x | x | x | x
COc1ccc(-c2nnn(CC(=O)N(CC3CCCO3)C(C(=O)NC(C)(C)C)c3ccco3)n2)cc1OC (stereo unspecified) | n | n | n | n | n | x | x | x | x
COCCCNC(=O)C[C@H]1C[C@@]2(C(=O)OC)C(=C[C@H](COCc3ccccc3)O[C@@H]2C)N(Cc2ccc3c(c2)OCO3)C1=O | n | n | n | x | n | x | x | x | x
COc1ccc(N2CCN(C(=O)C3CCN(C(=O)c4cccc(Cl)c4)CC3)CC2)cc1 | n | n | n | n | n | x | x | x | x
Cc1c([N+](=O)[O-])cnc(Sc2ccccc2)c1[N+](=O)[O-] | 11 | 10 | n | n | n | n | n | 9.5 | n
O=C(Nc1cccc(S(=O)(=O)C(F)F)c1)c1ccc(S(=O)(=O)N2CCOCC2)cc1 | n | 11 | 13 | n | n | n | 9.6 | n | n
Cc1cc(=O)[nH]c(SCC(=O)NC2CCCCCC2)n1 | n | n | n | x | n | x | x | x | x
Cc1cc(OCC(=O)OCC(=O)NCc2ccc3c(c2)OCO3)ccc1Cl | 10 | 11 | n | x | n | n | 9.1 | n | n
CC(CC(=O)O)Nc1ccccc1O (stereo unspecified) | n | n | n | n | n | x | x | x | x
C=CCN=C1NC(c2ccccc2C(F)(F)F)C(C(=O)OC)=C(C)N1Cc1ccc(C(F)(F)F)cc1 (stereo unspecified) | n | n | n | x | n | x | x | x | x
COc1ccc([C@H]2CC(=O)C=C(/C=C/c3ccccc3)C2)cc1OC | 11 | 13 | 16 | x | n | n | n | n | n
Clc1ccccc1-c1nc(-c2ccc(Br)o2)no1 | n | n | n | n | n | x | x | x | x
C/C=C(\C)C(=O)N1CC2(CC(c3cccc(NC(=O)CC(c4ccccc4)c4ccccc4)c3)=NO2)C[C@H]1C(N)=O (stereo partly specified) | x | x | x | n | x | x | x | x | x
